Assay outcomes (PubChem BioAssay)
HT1080NT lethal = kills 2HG-producing HT-1080-NT fibrosarcoma cells | Potency, µM (doses to about 46.1 µM), for inactives: at the top dose activity, negative = less viability, most hits filed as cytotoxic | HT-1080-NT fibrosarcoma viability, CellTiter-Glo ATP luminescence, 48 h | 360,000 tested, 1.6% active;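 note: NT is the 2HG producing partner of a matched IDH1 knockdown line; potency is the fitted concentration of half-maximal effect; 0% = DMSO-treated cells and -100% = media-only wells without cells; nearly all actives have a fitted effect of over 55% in size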
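Compounds were tested in concentration-response format on HT-1080-NT cells for 48 hours at 37 degrees C. Cell viability came from CellTiter-Glo luminescence; curves were classified by r2, response magnitude and activity.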
uPA surface inh = cell surface uPA generation inhibition; 330,000 tested, 0.31% active; AID 540303; Potency, µM (top dose mostly 38.3 µM), inactives show top-dose activity change, negative = inhibition, usual class: inhibitors; cell surface uPA generation assay, qHTS; active = well fitted inhibition curve with a large enough effect; inconclusive = small, poorly fitted or top-dose-only effect; inactive = no such curve, though single readings can be large or run the other way; tested in mouse RAW 264.7 cells; note: potency is the fitted concentration of half-maximal effect; nearly all actives have a fitted effect of over 55% in size
DT40 TDP1 CPT = growth inhibition of DT40 Tdp1-/-;hTDP1 cells with camptothecin (screen for TDP1 inhibitors). chicken DT40 Tdp1-/-;hTDP1 cells + 20 nM CPT, ATP luminescence, 48 h. Potency, µM (titrated, usually from 46.2 µM), inactives show at the highest dose activity change, negative = growth inhibition, hits mostly inhibitors. 420,000 tested, 12% active; note: potency is the fitted concentration of half-maximal effect; nearly all actives have a fitted effect of over 55% in size
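Chicken DT40 Tdp1-/- cells stably complemented with human TDP1 were seeded at 400 cells/well in medium containing 20 nM camptothecin, exposed to pin-transferred compounds, and grown at 37 °C for at least 48 hr. Viability was read as ATP luminescence.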
IL1B secr inh = blocks inflammasome-driven IL-1 beta release. THP-1 LPS/ATP IL-1B secretion, AlphaLISA, 16 h; hits give low values. activity change, % at 57.5 µM. 360,000 tested, 4.7% active. AID 743279; in the data active = activity change below about -50%; inconclusive = mostly about -30% to -49%
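Secreted IL-1B measured by AlphaLISA bead assay after 16 h compound exposure of THP-1 cells; compounds (final up to 57.5 uM) added 1 h before LPS (250 ng/mL) and ATP (1.25 mM) stimulation; lower signal means less secretion.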
TDP1 cell noCPT = qHTS for Inhibitors of human tyrosyl-DNA phosphodiesterase 1 (TDP1): qHTS in cells in absence of CPT. DT40 Tdp1-/- hTDP1 cells, no CPT, ATP luminescence, 48 h. Potency, µM (series often up to 46.2 µM), without a hit: top-dose activity change, negative = growth inhibition, usual class: inhibitors. 420,000 tested, 15% active; note: potency is the fitted concentration of half-maximal effect; nearly all actives have a fitted effect of over 55% in size
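Camptothecin absent (DMSO only). Human TDP1-complemented DT40 knockout cells, 400 cells/well, 37 °C for minimum 48 hr; ATP measured via CellTiter-Glo, 30 min dark incubation, luminescence.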
HT1080 IDH1KD tx = HT-1080 IDH1 knockdown cell toxicity (counter line); HT-1080 IDH1 knockdown viability, ATP luminescence, 48 h; Potency, µM (titrated, usually from 46.1 µM), for inactives: at the top dose activity, negative = toxicity, most hits filed as cytotoxic; 360,000 tested, 2% active;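 note: potency is the fitted concentration of half-maximal effect; 0% = DMSO wells and -100% = cell-free medium wells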
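% activity derives from luminescence (CellTiter-Glo), normalised to DMSO and no-cell wells. HT-1080-IDH1KD cells, 750/well, had 48 h compound exposure at 37 °C.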
* = called active by the depositor; i = inactive; ? = inconclusive; . = not tested or not shown; [ ] = remark or other dose. In the library only some 19% were active in any assay of this set; here they are far more common. Unless noted, calls come from the whole dose curve; as a rule, active = well fitted curve in the direction sought with a large enough effect; inconclusive = small, poorly fitted or top-dose-only effect, or another doubt; inactive = no such curve, though single readings can be large; an effect the other way counts as inactive or inconclusive. Unless noted, % is set by controls: 0 for no effect and ±100 for the full control effect.

SMILES	HT1080NT lethal	uPA surface inh	DT40 TDP1 CPT	IL1B secr inh	TDP1 cell noCPT	HT1080 IDH1KD tx
CCOc1cc(N2CCOCC2)c(OCC)cc1NC(=O)COC(=O)CCn1c(C)csc1=O	5%	1%	8%	1	-18%	1%
COc1cc(C2Nc3cccc4cccc(c34)N2)ccc1O	-16%	2%	?	-83*	?	-17%
CCOc1ccc(C(C)(C)C)cc1S(=O)(=O)Nc1ccncc1	4%	3%	4%	0	10%	0%
Clc1ccccc1-c1nnc2sc(C3COc4ccccc4O3)nn12 (stereo not drawn)	-2%	.	?	?	-23%	?
CCOC(=O)CSc1nc2c(sc(=S)n2-c2ccccc2OC)c(=O)n1-c1ccccc1OC	5%	9%	-24%	-64*	?	15%
Cc1nn(C(C)C(=O)NCCc2ccco2)c(=O)c2nn(-c3ccccc3)c(C)c12 (stereo not drawn)	2%	-1%	?	5	?	20%
CCCCNc1cc(NC(C)=O)cc2cc(OC)c(OC)cc12	-21%	-3%	18µM*	52	?	-21%
COc1ccc(Cc2c(-c3ccc(Cl)cc3)nc3cc(C)c(Br)c(C)n23)c(C)c1	-22%	.	?	71	?	-16%
Cc1ccc(C)c(Cn2c(=O)n(Cc3ccccc3)c(=O)c3c2c2cc(C)ccc2n3C)c1	.	.	-9%	.	-17%	.
COc1ccccc1C(=O)NCCn1cc(SCC(=O)Nc2nnc(C)s2)c2ccccc21	-2%	-4%	?	-6	-28%	1%
Cc1ccc(Cl)cc1NC(=O)COC(=O)c1ccccc1O	1%	-2%	-2%	-3	21%	16%
Cc1ccc(Cl)cc1NC(=O)c1cc2ccccc2cc1O	4.1µM*	?	2.6µM*	-90*	2.9µM*	?
CC1=CC2=NC(=O)/C(=C\c3cc(C)n(-c4ccc(F)cc4)c3C)C(=N)N2O1	-12%	3%	?	-5	?	-2%
O=C(N/N=C/c1ccc(N2CCOCC2)c([N+](=O)[O-])c1)c1ccc(F)cc1	-19%	-11%	-29%	75	?	-20%
FC(F)(F)c1cc(Cl)c2nc(-c3ccccc3)c(Cc3cccc(Cl)c3)n2c1	13%	.	?	5	?	1%
Cc1cc(C)n2nc(C(=O)OCCOc3ccc(F)cc3)nc2n1	23%	-1%	-7%	-50*	5%	14%
COc1ccc(Br)cc1C(=O)Nc1ccccc1N1CCN(C(=O)c2ccccc2)CC1	-9%	-1%	?	-63*	16µM*	-21%
COc1cc(/C=N/NC(=O)c2nnn(-c3nonc3N)c2C(C)C)ccc1OCc1ccccc1	?	?	?	43	21µM*	-27%
CCOC(=O)/C=C(\C)Sc1cc(O)c2ccccc2c1O	23µM*	15%	0.92µM*	-62*	1.2µM*	23µM*
CC(=O)Nc1cnc(-c2cc(C)c(O)c(C)c2)cn1	-7%	.	?	2	-24%	-21%
C[C@H]1CN=C(N(C)C)N1CC1CCC(C(C)(C)C)CC1 (stereo partly drawn)	?	?	13µM*	-8	12µM*	?
Cc1ccc(NC(=O)CN(C)C(=O)c2cc(S(=O)(=O)N(C)C)ccc2N2CCCC2)cc1	1%	0%	?	-10	-25%	-4%
Cc1ccc(S(=O)(=O)N2CCC(=O)N(CCOCc3ccc(Cl)cc3)CC2)cc1	-20%	0%	12µM*	-16	16µM*	-2%
CC(C)C[C@@H](COc1ccccc1)N1CCN(Cc2ccccc2)CCC1=O	0%	8%	?	23	?	0%
COc1ccc(CCn2c(=N)c(S(=O)(=O)c3ccc(C)cc3)cc3c(=O)n4ccccc4nc32)cc1	-7%	-5%	-10%	-3	-20%	-1%
SMILES	HT1080NT lethal	uPA surface inh	DT40 TDP1 CPT	IL1B secr inh	TDP1 cell noCPT	HT1080 IDH1KD tx
CCCC[n+]1ccc(-c2nc3ccc([N+](=O)[O-])cc3[nH]2)cc1	2%	-1%	4%	20	-24%	5%
Cc1ccc(S(=O)(=O)Nc2ccccc2N=Cc2ccc([N+](=O)[O-])cc2[N+](=O)[O-])cc1	1%	-3%	26µM*	-7	18µM*	-6%
CC(C)OC(=O)CSc1nnc2c3ccccc3n(C)c2n1	21%	-5%	-15%	0	7%	19%
CCOc1ccc(CC(=O)NC2CC(=O)N(c3ccc(C)c(C)c3)C2)cc1 (stereo not drawn)	.	.	-26%	.	?	.
COc1ccc(S(=O)(=O)NCCS(=O)(=O)N2CCN(c3ccccc3)CC2)cc1C	.	.	18µM*	.	23µM*	.
N#Cc1c(Nc2ccccc2)sc(C(=O)c2ccc(F)cc2)c1N	-13%	?	-22%	13	?	-11%
O=[N+]([O-])c1ccc(NCCNS(=O)(=O)c2ccccc2)c(C(F)(F)F)c1	?	-7%	26µM*	-1	18µM*	?
CCCNC(=O)CSc1nc2ccccc2nc1Cc1ccc(Cl)cc1	.	.	1%	.	?	.
COc1ccc(S(N)(=O)=O)cc1C(=O)NCC(C)(C)N1CCOCC1	22%	5%	19%	-1	-4%	18%
Cc1cc(-c2ccc(S(=O)(=O)Nc3ccccc3F)s2)on1	.	.	-18%	.	?	.
Cc1ccccc1C(=O)Nc1cccc(-c2nnc(SCC(=O)NCc3ccco3)n2C)c1	.	.	-28%	.	-28%	.
Cc1ccc(COc2ccc(-c3cc(C(F)(F)F)n4nc(C)cc4n3)cc2)cc1	.	.	-21%	.	-8%	.
COc1ccc(Cl)cc1S(=O)(=O)Nc1ccc2[nH]c(=O)[nH]c2c1	.	.	21µM*	.	16µM*	.
COc1cccc(CNC(=O)C2CCCN(S(=O)(=O)c3cn(C)cn3)C2)c1 (stereo not drawn)	.	.	-2%	.	-11%	.
O=C1/C(=C/c2cccc(Cl)c2)SC(=S)N1CCC(=O)N1CCCCC1CCO (stereo not drawn)	-12%	6%	?	?	?	0%
COc1ccccc1[C@]1(C)ON(c2ccccc2C(F)(F)F)C1=O	?	?	26µM*	-100*	?	?
CCN1CCCC1CN(Cc1cc2cc(C)cc(C)c2[nH]c1=O)C(=O)Nc1ccccc1OC (stereo not drawn)	-24%	0%	13µM*	?	21µM*	?
